# High-throughput results (PubChem BioAssay)
# An excerpt weighted towards active compounds, which were near 3.3% of everything screened.
# Tb PYK inh – blocks Trypanosoma brucei pyruvate kinase; TbPYK enzyme, Kinase-Glo Plus ATP luminescence, 45 min; hit rate 0.12% among 410,000; Q57TT1; Potency, µM (highest dose often 76.8 µM), for the others: at the top dose activity, negative = inhibition, hits mostly inhibitors; further: on the % scale 0 is the no-effect control and ±100 the full control effect; nearly all actives have a fitted effect of over 50% in size
#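 Screened from lowest to highest concentration, compounds were pinned into TbPYK/substrate mixtures, and ADP (130 uM final) was added. Plates sat at room temperature for 45 min prior to Kinase-Glo Plus detection by luminescence.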
# SARS PLP yeast – blocks SARS-CoV papain-like protease in a yeast assay; S. cerevisiae expressing SARS-CoV PLpro, growth rescue; Potency, µM (doses to about 32.9 µM), for inactives: at the highest dose activity, positive = growth rescue, actives largely listed as activators; hit rate 0.19% among 330,000; AID 485353; calls by dose curve; further: 0% is about no effect; nearly all actives have a fitted effect of over 55% in size
# NS1 function inh – inhibitors of influenza NS1 protein function. Potency, µM (doses to about 46.1 µM), without a hit: top-dose activity, positive = more growth. hit rate 0.4% among 270,000; calls by dose curve; further: actives are rising curves; nearly all actives have a fitted effect of over 50% in size
#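 A cell-based growth assay was used: compounds that relieve NS1-induced slow growth of budding yeast raise OD600. Assay medium was yeast nitrogen base with ammonium sulphate and -URA supplement, pH 6.0, with 2% galactose.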
# Sm TGR inh – blocks Schistosoma mansoni thioredoxin glutathione reductase; Q962Y6; purified TGR, DTNB reduction, TNB absorbance 405 nm; Potency, µM (top dose mostly 114 µM), inactives show at the highest dose activity change, negative = inhibition, most hits filed as inhibitors; hit rate 3% among 360,000; AID 485364; further: on the % scale 0 is the no-effect control and ±100 the full control effect; nearly all actives have a fitted effect of over 60% in size
#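 TGR 20 nM + NADPH 100 uM (dispensed conc.), cpd preinc 15 min RT; start with NADPH (500 uM addition) then DTNB (15 mM addition). Kinetic TNB absorbance, 405 nm filter. Four-parameter Hill fit across titration.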
# RE007 growth inh – less growth of the S. pombe RE007 Vpr strain; hit rate 0.21% among 360,000; S. pombe RE007 Vpr strain, BacTiter-Glo ATP luminescence, 24 h; Potency, µM (top dose mostly 92.2 µM), for the others: top-dose activity change, negative = less growth, most hits filed as inhibitors; AID 651644; active means well fitted falling curve with a large enough effect; inconclusive means small, poorly fitted or top-dose-only effect; inactive means no such curve, though single readings can be large or run the other way; further: on the % scale 0 is the no-effect control and ±100 the full control effect; nearly all actives have a fitted effect of over 50% in size
#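 Fission yeast RE007 carrying one integrated HIV-1 vpr copy, seeded at OD 0.01 in PMG+AL medium with 23 nL pinned compound. Grown 24 h at 30 degrees; viability read by BacTiter-Glo luminescence after 5 min.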
# LmPK inh – inhibitors of Leishmania mexicana pyruvate kinase. hit rate 0.37% among 290,000. Potency, µM (top dose mostly 57.5 µM), inactives show top-dose activity change, negative = inhibition, actives largely listed as inhibitors. Q27686. purified LmPK, Kinase-Glo ATP luminescence, 1 h. AID 1721; further: on the % scale 0 is the no-effect control and ±100 the full control effect
# Target sequence (Q27686 whole entry, looked up): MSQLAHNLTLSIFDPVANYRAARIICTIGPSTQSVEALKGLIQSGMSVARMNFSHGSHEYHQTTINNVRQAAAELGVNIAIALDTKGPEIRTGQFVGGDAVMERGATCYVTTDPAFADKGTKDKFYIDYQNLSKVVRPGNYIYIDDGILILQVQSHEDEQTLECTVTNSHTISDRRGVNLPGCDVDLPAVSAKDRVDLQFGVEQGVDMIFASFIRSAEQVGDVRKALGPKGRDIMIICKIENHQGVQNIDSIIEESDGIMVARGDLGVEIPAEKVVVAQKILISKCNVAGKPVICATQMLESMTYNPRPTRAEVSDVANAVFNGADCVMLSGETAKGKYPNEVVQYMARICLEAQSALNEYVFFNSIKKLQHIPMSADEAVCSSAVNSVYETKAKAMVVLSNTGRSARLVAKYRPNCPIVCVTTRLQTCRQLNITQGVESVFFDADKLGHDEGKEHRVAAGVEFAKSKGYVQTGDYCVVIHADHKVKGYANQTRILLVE
#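 0.1 nM LmPK, 0.5 mM PEP, 0.1 mM ADP; 50 mM imidazole pH 7.2, 7 mM MgCl2, 50 mM KCl; 1 h RT. Kinase-Glo luminescence readout, normalized to no-enzyme (full inhibition) and uninhibited wells.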
# * = called active by the depositor; ? = inconclusive; . = no result shown; [ ] = remark or other dose. Unless noted, the call rests on the fitted dose curve; in most records, active means well fitted curve in the direction sought with a large enough effect; inconclusive means small, poorly fitted or top-dose-only effect, or another doubt; inactive means no such curve, though single readings can be large; an effect the other way counts as inactive or inconclusive. Potency means the concentration at half of the fitted maximal effect.
SMILES,Tb PYK inh,SARS PLP yeast,NS1 function inh,Sm TGR inh,RE007 growth inh,LmPK inh
Cc1cccc(OCCCSc2nc3ccccc3[nH]2)c1,3%,-40%,-260%,7%,45µM*,3%
CN(C)c1ccc(CN(Cc2ccco2)C(=O)c2ccc(F)cc2)cc1,3%,.,.,2%,.,.
CC(=O)Nc1ccc(S(=O)(=O)Oc2ccc(C(=S)N3CCCCC3)cc2)cc1,-2%,19%,2%,-4%,0%,5%
Cc1ccc(-n2[nH]c(C)c(C=Nc3cc(C)ccn3)c2=O)cc1,5%,-20%,-7%,5%,28µM*,-20%
COc1ccc(OC)c(-n2c(-c3cc(-c4ccc(F)cc4)n[nH]3)n[nH]c2=S)c1,?,18%,12%,2%,-14%,14µM*
O=C1C(=C(I)I)c2ccccc2-c2ccccc21,-31%,.,.,.,14µM*,.
O=C(CCl)NCCN1C(=O)S/C(=C\c2cccnc2)C1=O,6%,-1%,-3%,40µM*,-10%,-14%
O=c1oc(Cl)c(Cl)c2ccccc12,-5%,.,-10%,3.2µM*,19%,.
COc1ccccc1N1CCN(C2CCCN(C(=O)c3cc(C4CC4)on3)C2)CC1 (configuration not stated),5%,10%,0%,8%,1%,2%
O=CC1=C(N2CCOCC2)/C(=C/c2ccc(Cl)cc2)CC1,6%,-4%,.,22µM*,-21%,0%
CC1(C)Cc2c(c(-c3ccccc3)[nH]c(=O)c2C#N)CS1,-1%,2%,9%,-13%,-5%,0%
CCOC(=O)c1c(-c2ccc(C)o2)csc1NC(=O)COC(=O)c1ccc(NC(N)=O)cc1,0%,15%,11%,10µM*,2%,5%
CCN1C(=O)N(CC)C(=O)C2(Cc3ccccc3N3CCN(c4ccccc4)CC32)C1=O (configuration not stated),-1%,-1%,13%,45µM*,0%,7%
C(=C\c1ccco1)/C=N/n1cnnc1,-3%,8%,-1%,28µM*,0%,13%
O=C(Nc1cccc(F)c1)c1ccc2oc(=O)n(Cc3ccccc3)c2c1,-4%,.,.,-2%,.,.
CCC(C(=O)NC(N)=O)c1ccccc1 (configuration not stated),7%,.,.,.,.,.
CC(C)(C)c1ccc(C(=O)Nc2onc3c2CCCC3)cc1,-5%,.,.,11%,.,.
Cc1ccc(C2=NN(C(=O)CSc3nc4ncc(Cl)cc4[nH]3)C(c3ccco3)C2)cc1 (configuration not stated),1%,-14%,.,14µM*,13%,1%
CCN(C(=O)CCS(=O)(=O)c1cccc2nonc12)c1ccc(C)c(C)c1,-8%,9%,3%,40µM*,18%,4%
Cc1nn2c3c(cnc2c1-c1ccccc1)C(=O)CC(c1ccco1)C3 (configuration not stated),-1%,0%,1%,35µM*,-2%,4%
CCOC(=O)C1=C(C)N=c2s/c(=C/c3cccc([N+](=O)[O-])c3O)c(=O)n2C1c1ccc(OC)cc1OC (configuration not stated),?,-6%,30%,56µM*,4%,-12%
Cc1ccc(OCCSc2nc3ccccc3n2CC(=O)N2CCCCC2)c(C)c1,-10%,.,.,21%,.,.
O=C1CC(N2CCC(O)(c3ccc(Cl)cc3)CC2)C(=O)N1Cc1ccc(N2CCCC2=O)cc1 (configuration not stated),-3%,0%,-43%,32µM*,-21%,-1%
CCOC(=O)c1cccc(NC(=O)CC(c2ccc(F)cc2)N2Cc3ccccc3C2=O)c1 (configuration not stated),4%,.,.,-4%,.,.
COc1cc(/C=C2\C(=O)NC(=O)N(c3ccccc3)C2=O)cc(OC)c1O,?,14%,6%,87%,6%,-5%
SMILES,Tb PYK inh,SARS PLP yeast,NS1 function inh,Sm TGR inh,RE007 growth inh,LmPK inh
Nc1nc(N)c2cc([N+](=O)[O-])ccc2n1,-3%,.,.,.,9%,.
O=C(N/N=C/c1ccc(F)cc1)c1cc(-c2ccco2)nc2ccccc12,2%,-4%,-4%,11µM*,0%,4%
Oc1ccc(Br)cc1/C=N/Nc1ncc(-c2ccccc2)cn1,-5%,-2%,4%,9%,-11%,4%
COc1ccc2[nH]c3c(c2c1)CCNC3=O,2%,.,.,.,.,.
Cn1c(=O)c2c(-c3ccccc3Cl)n(-c3cc(Cl)ccc3O)cc2n(C)c1=O,-5%,.,.,13µM*,.,.
O=C(CSc1nnc(NC(=O)C2CC(=O)N(c3ccccc3)C2)s1)NCc1ccco1 (configuration not stated),5%,-3%,4%,45µM*,-6%,-8%
CCn1nc(C)c(NC(=O)CCCSc2nc(-c3ccco3)cc(C(F)(F)F)n2)c1C,2%,-5%,3%,50µM*,12%,2%
Cc1ccc(-c2noc(C3CCCN(C(=O)c4ccc(Cl)cc4)C3)n2)o1 (configuration not stated),5%,-5%,-17%,12%,3%,0%
COc1ccc(NC(=O)CCc2nnc3n(Cc4ccccc4Cl)c(=O)c4ccccc4n23)cc1,5%,.,.,3%,.,.
C=CCNC1=C(Cl)C(=O)c2ccccc2C1=O,-1%,-13%,-21%,45µM*,20µM*,-12%
COc1ccc(N2CCN(CCCNC(=O)c3cnn(-c4ccc(C)cc4)c3-n3cccc3)CC2)cc1,2%,.,.,-5%,.,.
COc1cccc(NS(=O)(=O)c2ccc3[nH]cc(C(=O)NC(C)c4ccccc4)c(=O)c3c2)c1 (configuration not stated),5%,.,.,6%,.,.
Cn1cc(Br)c(NC(=O)/C=C/C(=O)O)n1,-9%,1%,-1%,0.63µM*,0%,1%
COc1ccc(C=NNc2nc3ccccc3s2)cc1,-5%,.,.,.,1%,.
COc1ccc(NC(=O)Cn2ncc(Cl)c(Cl)c2=O)cc1S(=O)(=O)N1CCOCC1,-13%,-11%,21%,10µM*,.,0%
NC(=O)C1CCN(C(=S)c2ccc(-c3ccc(Br)cc3)o2)CC1,?,1%,.,-29%,-5%,-4%
CCOCCc1nnc(NC(=O)C(=O)c2cc(C)n(-c3cccc(C)c3)c2C)s1,2%,.,.,8%,.,.
CC1CCN(C(=O)/C(=C\c2cccs2)NC(=O)c2ccccc2)CC1,-12%,1%,-14%,4µM*,-16%,-4%
CCOC(=O)C1=C(C)OC(N)=C(C#N)C1c1ccoc1 (configuration not stated),-7%,21%,5%,32µM*,2%,1%
Cc1cccc(C(=O)Nc2cccc(C(=O)N3CCOCC3)c2)c1,0%,3%,0%,0%,4%,-2%
Cc1sc2ncn(CC(=O)N3CCN(c4ccccc4)CC3)c(=O)c2c1S(=O)(=O)N1CCC(C)CC1,1%,.,.,-10%,.,.
COc1ccc(CN(CCC(c2ccccc2)c2ccco2)C(=O)c2ccco2)cc1 (configuration not stated),-9%,2%,12%,35µM*,10%,-4%
Cc1cc(C(=O)COC(=O)c2ccc(F)cc2)c(C)n1C,2%,-4%,.,.,1%,.
